Assay results taken from the supplement of paper PMC9694430.

What was measured:
Experiment in all cases: thermal shift delta Tm vs DMSO control; higher = stronger stabilization (binding)
Conditions in all cases: 12.5 µM; protein concentration 2 µM
LOC_OS01G57100-cb003 = test system: LOC_OS01G57100-cb003
Outline: (§1)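 Heating from 25°C to 95°C at 0.05°C/s, fluorescence was recorded for 19.5 μl wells of 2 μM E. coli-expressed, purified rice kinase domain in 100 mM potassium phosphate pH 7.5, 150 mM NaCl, 10% glycerol and 5 × SYPRO Orange with compound in DMSO. Boltzmann fits gave melting temperatures for this differential scanning fluorimetry assay. The shift reported is the mean of three replicates against the DMSO-only protein.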

LOC_OS01G60330-cb001 = test system: LOC_OS01G60330-cb001
Outline: as §1

LOC_OS01G60700-cb002 = test system: LOC_OS01G60700-cb002
Outline: as §1

LOC_OS01G63280-cb003 = test system: LOC_OS01G63280-cb003
Outline: as §1

LOC_OS01G67340-cb003 = test system: LOC_OS01G67340-cb003
Outline: as §1

LOC_OS01G70970-cb002 = test system: LOC_OS01G70970-cb002
Outline: as §1

LOC_OS02G07810-cb001 = test system: LOC_OS02G07810-cb001
Outline: as §1

LOC_OS02G08530-cb003 = test system: LOC_OS02G08530-cb003
Outline: as §1

LOC_OS02G14120-cb001 = test system: LOC_OS02G14120-cb001
Outline: as §1

LOC_OS02G17970-cb001 = test system: LOC_OS02G17970-cb001
Outline: as §1

LOC_OS02G45750-cb003 = test system: LOC_OS02G45750-cb003
Outline: as §1

LOC_OS02G54510-cb004 = test system: LOC_OS02G54510-cb004
Outline: as §1

LOC_OS03G04050-cb001 = test system: LOC_OS03G04050-cb001
Outline: as §1

LOC_OS03G12390-cb001 = test system: LOC_OS03G12390-cb001
Outline: as §1

LOC_OS03G27990-cb004 = test system: LOC_OS03G27990-cb004
Outline: as §1

LOC_OS03G50450-cb001 = test system: LOC_OS03G50450-cb001
Outline: as §1

LOC_OS03G50810-cb003 = test system: LOC_OS03G50810-cb003
Outline: as §1

LOC_OS04G35114-cb001 = test system: LOC_OS04G35114-cb001
Outline: as §1

LOC_OS04G38480-cb003 = test system: T1, LOC_OS04G38480-cb003
T1 sequence (whole entry): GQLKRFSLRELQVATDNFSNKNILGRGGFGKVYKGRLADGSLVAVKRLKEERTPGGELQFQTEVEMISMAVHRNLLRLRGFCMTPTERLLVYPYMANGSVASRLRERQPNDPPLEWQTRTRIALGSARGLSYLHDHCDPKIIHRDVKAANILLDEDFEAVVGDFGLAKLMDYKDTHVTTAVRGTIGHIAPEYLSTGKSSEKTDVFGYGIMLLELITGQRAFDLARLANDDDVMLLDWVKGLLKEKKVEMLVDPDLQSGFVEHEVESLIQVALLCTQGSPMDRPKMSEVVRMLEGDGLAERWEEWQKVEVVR
Outline: as §1

LOC_OS04G41100-cb001 = test system: T2, LOC_OS04G41100-cb001
T2 sequence (whole entry): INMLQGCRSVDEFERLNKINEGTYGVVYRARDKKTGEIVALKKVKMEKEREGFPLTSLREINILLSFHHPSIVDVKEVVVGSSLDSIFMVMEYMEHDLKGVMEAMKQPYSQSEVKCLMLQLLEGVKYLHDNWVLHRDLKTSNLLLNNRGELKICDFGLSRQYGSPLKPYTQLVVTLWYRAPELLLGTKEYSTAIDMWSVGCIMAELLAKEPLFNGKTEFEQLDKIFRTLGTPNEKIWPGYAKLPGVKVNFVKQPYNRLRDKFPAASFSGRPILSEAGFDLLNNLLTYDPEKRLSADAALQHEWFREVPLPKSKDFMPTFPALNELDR
Outline: as §1
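Further: purified Escherichia coli-expressed rice kinase domain construct.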

Compound	thermal shift delta Tm (LOC_OS01G57100-cb003)	thermal shift delta Tm (LOC_OS01G60330-cb001)	thermal shift delta Tm (LOC_OS01G60700-cb002)	thermal shift delta Tm (LOC_OS01G63280-cb003)	thermal shift delta Tm (LOC_OS01G67340-cb003)	thermal shift delta Tm (LOC_OS01G70970-cb002)	thermal shift delta Tm (LOC_OS02G07810-cb001)	thermal shift delta Tm (LOC_OS02G08530-cb003)	thermal shift delta Tm (LOC_OS02G14120-cb001)	thermal shift delta Tm (LOC_OS02G17970-cb001)	thermal shift delta Tm (LOC_OS02G45750-cb003)	thermal shift delta Tm (LOC_OS02G54510-cb004)	thermal shift delta Tm (LOC_OS03G04050-cb001)	thermal shift delta Tm (LOC_OS03G12390-cb001)	thermal shift delta Tm (LOC_OS03G27990-cb004)	thermal shift delta Tm (LOC_OS03G50450-cb001)	thermal shift delta Tm (LOC_OS03G50810-cb003)	thermal shift delta Tm (LOC_OS04G35114-cb001)	thermal shift delta Tm (LOC_OS04G38480-cb003)	thermal shift delta Tm (LOC_OS04G41100-cb001)
N#CCNC(=O)c1ccc(-c2ccnc(Nc3ccc(N4CCOCC4)cc3)n2)cc1 [Momelotinib (CYT387)]	1.85 °C	6.73 °C	1.01 °C	0.32 °C	1.56 °C	0.41 °C	0.78 °C	1.72 °C	9.13 °C	0.53 °C	7.23 °C	1.25 °C	0.41 °C	2.09 °C	0.29 °C	1.99 °C	2.03 °C	3.88 °C	3.2 °C	2.25 °C
CC(C)(C)S(=O)(=O)c1ccc2nccc(Nc3n[nH]c4ccc(F)cc34)c2c1	0.91 °C	0.99 °C	0.81 °C	-0.25 °C	0.66 °C	0.6 °C	0.19 °C	0.61 °C	0.25 °C	0.37 °C	0.81 °C	0.59 °C	0.15 °C	0.75 °C	0.12 °C	-0.21 °C	0.11 °C	3.68 °C	0.32 °C	0.12 °C
Cc1cc(C)c(/C=C2\C(=O)Nc3ccccc32)[nH]1 [Semaxanib (SU5416)]	1.1 °C	6.76 °C	1.12 °C	0.7 °C	2.32 °C	2.72 °C	1.03 °C	3.63 °C	3.06 °C	1.09 °C	0 °C	0.58 °C	0.69 °C	4.53 °C	1.72 °C	2.32 °C	2.91 °C	6.57 °C	2.87 °C	0.32 °C
CCC[C@H](NC(=O)/C(C#N)=C/c1cccc(Br)n1)c1ccccc1 [Degrasyn (WP1130)]	5.82 °C	0.61 °C	1.12 °C	-5.45 °C	-3.27 °C	0.17 °C	0.68 °C	-0.39 °C	-1.56 °C	4.33 °C	-2.36 °C	-1.29 °C	0.2 °C	-5.26 °C	-3.68 °C	-0.35 °C	-2.71 °C	-2.87 °C	1.05 °C	-0.61 °C
CCCCCCCCCC(=O)CC(O)S(=O)(=O)O (stereo not given) [Sodium Houttuyfonate]	1.15 °C	0.04 °C	0.03 °C	0.07 °C	0.28 °C	0.09 °C	0.29 °C	0.25 °C	-0.08 °C	1.73 °C	0.77 °C	0.52 °C	0.5 °C	0.34 °C	0.41 °C	0.36 °C	0.37 °C	0.65 °C	1.54 °C	0.45 °C
COc1cc(OC)cc(N(CCNC(C)C)c2ccc3ncc(-c4cnn(C)c4)nc3c2)c1	1.85 °C	0.09 °C	0.12 °C	0.43 °C	0.07 °C	0.6 °C	-0.54 °C	0.61 °C	2.34 °C	-0.45 °C	1.81 °C	2.46 °C	0.37 °C	0.27 °C	0.3 °C	0.28 °C	0.45 °C	0.74 °C	2.14 °C	0.41 °C
Cc1c[nH]c2nc(Nc3ccc(N4CCN(C)CC4)c(F)c3)nc(-c3cccc(CC#N)c3)c12	5.04 °C	11.8 °C	1.98 °C	3.25 °C	11.9 °C	8.75 °C	1.04 °C	6.49 °C	15.2 °C	1.24 °C	11.6 °C	3.94 °C	0.91 °C	13 °C	8.79 °C	8.2 °C	9.84 °C	12.4 °C	6.06 °C	1.61 °C
